# Reference: PubChem BioAssay (Tox21)
# Values without a mark were called inactive. Records with an inconclusive call do not appear. Where a call stands in place of a potency, no number is given. Calls of active or inactive are those of the source. Unless noted, calls come from the whole dose curve; as a rule, active = well fitted curve in the direction sought with a large enough effect in the repeat runs; inconclusive = weak or mixed curves; inactive = no such curve, though single readings can be large; an effect the other way counts as inactive or inconclusive.
# How the values were obtained:
# [1] = qHTS assay to identify small molecule antagonists of the glucocorticoid receptor (GR) signaling pathway - cell viability counter screen (AID 720693); note: nearly all actives have a fitted effect of over 55% in size
# [2] = qHTS assay for identifying genotoxic compounds that show differential cytotoxicity against isogenic chicken DT40 cell lines with known DNA damage response pathways - wild type cell line (AID 743012); note: nearly all actives have a fitted effect of over 60% in size; note: potency is the fitted concentration of half-maximal effect
# Procedure, shortened: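 Wild-type DT40 cells (300/well) exposed to compounds for 40 hours at 37 C/5% CO2. Viability read by CellTiter-Glo luminescence after 30 min at room temperature.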
# [3] = qHTS assay for identifying genotoxic compounds that show differential cytotoxicity against isogenic chicken DT40 cell lines with known DNA damage response pathways - Rad54/Ku70 mutant cell line (AID 743015); note: nearly all actives have a fitted effect of over 60% in size; note: potency is the fitted concentration of half-maximal effect
# [4] = qHTS assay to identify small molecule antagonists of the androgen receptor (AR) signaling pathway - cell viability counter screen (AID 743033; note: nearly all actives have a fitted effect of over 45% in size)
# [5] = qHTS assay to identify small molecule antagonists of the androgen receptor (AR) signaling pathway using the MDA cell line - cell viability counter screen (AID 743041; note: nearly all actives have a fitted effect of over 45% in size; note: potency is the fitted concentration of half-maximal effect)
# Procedure, shortened: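 Same-well cytotoxicity was assessed by CellTiter-Fluor in MDA-kb2 AR-luc cells after 16 h of compound treatment under R1881 agonism.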
# [6] = molecular target: Androgen receptor (Homo sapiens) (UniProt P10275); assay: qHTS assay to identify small molecule antagonists of the androgen receptor (AR) signaling pathway using the MDA cell line (AID 743042; note: nearly all actives have a fitted effect of over 55% in size; note: potency is the fitted concentration of half-maximal effect)
# Procedure, shortened: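 MDA-kb2 breast carcinoma cells carrying MMTV-luciferase (AR/GR responsive) were co-treated with compounds and the agonist R1881 for 16 h at 37C. Inhibition read as ONE-Glo luminescence; CellTiter-Fluor fluorescence measured in parallel for cytotoxicity.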
# [7] = qHTS assay to identify small molecule antagonists of the thyroid receptor (TR) signaling pathway - cell viability counter screen (AID 743064); note: nearly all actives have a fitted effect of over 50% in size; note: potency is the fitted concentration of half-maximal effect
# Procedure, shortened: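 Compounds were tested on GH3.TRE-Luc cells in the presence of T3 at 1 nM final. Following 23.5 h at 37 °C, cell viability was quantified by CellTiter-Fluor.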
# [8] = qHTS assay for identifying genotoxic compounds that show differential cytotoxicity against isogenic chicken DT40 cell lines with known DNA damage response pathways - Rev3 mutant cell line (AID 743014); note: nearly all actives have a fitted effect of over 55% in size; note: potency is the fitted concentration of half-maximal effect
# [9] = molecular target: Androgen receptor (Homo sapiens) (UniProt P10275); assay: qHTS assay to identify small molecule agonists of the androgen receptor (AR) signaling pathway using the MDA cell line (AID 743040; note: nearly all actives have a fitted effect of over 20% in size)
# Procedure, shortened: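 Human breast carcinoma MDA-kb2 reporter cells (MMTV-luc, AR/GR elements) were treated for 16 h at 37C in 0% CO2 following a 5 h settling period. Signal was quantified by ONE-Glo luminescence.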
# [10] = molecular target: Androgen receptor (Homo sapiens) (UniProt P10275); assay: qHTS assay to identify small molecule antagonists of the androgen receptor (AR) signaling pathway (AID 743035; active = well fitted inhibition curve with a large enough effect in the signal ratio in the repeat runs, not every such curve was filed as active; the % refers to the signal ratio; note: potency is the fitted concentration of half-maximal effect)
# Procedure, shortened: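 HEK293 cells stably carrying UAS-beta-lactamase reporter, 2,000/well, given compounds plus R1881 agonist and incubated 16 h at 37C. LiveBLAzer B/G FRET substrate then added for 2 h at room temperature before fluorescence reading.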
# Androgen receptor (Homo sapiens), sequence (P10275 whole entry, looked up): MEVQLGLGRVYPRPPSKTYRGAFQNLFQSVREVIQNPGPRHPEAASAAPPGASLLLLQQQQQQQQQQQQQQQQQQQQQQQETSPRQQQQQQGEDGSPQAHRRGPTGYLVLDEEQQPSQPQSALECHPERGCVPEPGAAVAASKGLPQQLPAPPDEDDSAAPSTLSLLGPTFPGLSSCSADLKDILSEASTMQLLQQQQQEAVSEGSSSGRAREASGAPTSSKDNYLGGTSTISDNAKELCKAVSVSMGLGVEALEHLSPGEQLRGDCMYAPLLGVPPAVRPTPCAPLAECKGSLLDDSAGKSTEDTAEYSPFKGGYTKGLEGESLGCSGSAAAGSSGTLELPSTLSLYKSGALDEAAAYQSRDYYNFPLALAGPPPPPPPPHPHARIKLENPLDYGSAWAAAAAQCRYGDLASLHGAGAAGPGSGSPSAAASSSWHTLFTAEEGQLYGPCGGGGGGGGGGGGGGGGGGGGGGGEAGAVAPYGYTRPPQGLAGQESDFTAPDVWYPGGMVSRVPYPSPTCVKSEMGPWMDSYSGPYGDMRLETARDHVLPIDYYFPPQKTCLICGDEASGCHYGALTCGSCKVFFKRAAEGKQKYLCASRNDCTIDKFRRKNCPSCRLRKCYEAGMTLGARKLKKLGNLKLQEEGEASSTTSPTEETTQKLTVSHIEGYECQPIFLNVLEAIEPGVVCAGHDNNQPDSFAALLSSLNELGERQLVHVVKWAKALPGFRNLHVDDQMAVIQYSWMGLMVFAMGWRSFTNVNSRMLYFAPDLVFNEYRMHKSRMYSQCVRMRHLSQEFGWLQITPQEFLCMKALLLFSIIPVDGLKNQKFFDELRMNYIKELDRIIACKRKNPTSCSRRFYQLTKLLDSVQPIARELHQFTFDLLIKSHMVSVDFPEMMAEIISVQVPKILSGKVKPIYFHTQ
smiles,measurement,setting,value
COc1ccc(C(=O)c2ccc(OC)cc2O)c(O)c1,Potency,[1],inactive
same,Potency,[2],inactive
same,Potency,[3],inactive
same,Potency,[4],inactive
same,Potency,[5],inactive
same,Potency,[6],inactive
O=C(O)CC(=O)C(=O)O,Potency,[1],inactive
same,Potency,[2],inactive
same,Potency,[3],inactive
same,Potency,[4],inactive
same,Potency,[5],inactive
CCNc1cc(O)ccc1C,Potency,[1],inactive
same,Potency,[2],inactive
same,Potency,[3],inactive
same,Potency,[4],inactive
same,Potency,[5],inactive
same,Potency,[7],inactive
Clc1ccc(Cn2c(CN3CCCC3)nc3ccccc32)cc1,Potency,[1],inactive
same,Potency,[2],4.03 µM (active)
same,Potency,[3],7.17 µM (active)
same,Potency,[4],inactive
same,Potency,[5],inactive
CCN(CC)CCNC(=O)c1cc(Br)c(N)cc1OC,Potency,[1],inactive
same,Potency,[2],inactive
same,Potency,[3],inactive
same,Potency,[4],inactive
same,Potency,[5],inactive
COc1ccc(C)cc1[N+](=O)[O-],Potency,[1],inactive
same,Potency,[2],inactive
same,Potency,[3],inactive
same,Potency,[4],inactive
same,Potency,[5],inactive
same,Potency,[7],inactive
CCCCNc1ccc(C(=O)OCCOCCOCCOCCOCCOCCOCCOCCOCCOC)cc1,Potency,[1],inactive
same,Potency,[2],inactive
same,Potency,[3],inactive
same,Potency,[4],inactive
same,Potency,[5],inactive
same,Potency,[7],inactive
NCC(=O)O,Potency,[1],inactive
same,Potency,[2],inactive
same,Potency,[3],inactive
same,Potency,[4],inactive
same,Potency,[5],inactive
same,Potency,[7],inactive
CC(C)Nc1ccc(NC(C)C)c2c1C(=O)c1ccccc1C2=O,Potency,[1],inactive
same,Potency,[2],inactive
same,Potency,[3],inactive
same,Potency,[4],inactive
same,Potency,[5],inactive
same,Potency,[7],inactive
O=C(O)C1(C(=O)Nc2ccc(Cl)cc2Cl)CC1,Potency,[1],inactive
same,Potency,[2],61.1 µM (active)
same,Potency,[8],68.6 µM (active)
same,Potency,[9],inactive
same,Potency,[5],inactive
same,Potency,[6],inactive
same,Potency,[7],inactive
Brc1c2ccccc2cc2ccccc12,Potency,[1],inactive
same,Potency,[2],inactive
same,Potency,[3],inactive
same,Potency,[4],inactive
same,Potency,[5],inactive
same,Potency,[7],inactive
NC(N)=NCCC[C@H](N)C(=O)O,Potency,[1],inactive
same,Potency,[2],inactive
same,Potency,[3],inactive
same,Potency,[4],inactive
same,Potency,[5],inactive
same,Potency,[7],inactive
Cc1[nH]c(C)c(Cl)c(=O)c1Cl,Potency,[1],inactive
same,Potency,[2],inactive
same,Potency,[3],inactive
same,Potency,[4],inactive
same,Potency,[5],inactive
same,Potency,[7],inactive
O=C1C(O)=C(O)C(=O)C(O)=C1O,Potency,[1],inactive
same,Potency,[2],inactive
same,Potency,[3],inactive
same,Potency,[4],inactive
same,Potency,[5],inactive
CCCCCCCCCCCc1ccccc1,Potency,[1],inactive
same,Potency,[2],inactive
same,Potency,[8],60.3 µM (active)
same,Potency,[4],inactive
same,Potency,[5],inactive
C/C=C/C(=O)CC,Potency,[1],inactive
same,Potency,[2],inactive
same,Potency,[3],inactive
same,Potency,[4],inactive
same,Potency,[5],inactive
O=C(O)C(S)C(S)C(=O)O (stereo not given),Potency,[1],inactive
same,Potency,[2],inactive
same,Potency,[8],inactive
same,Potency,[4],inactive
same,Potency,[5],inactive
same,Potency,[7],26.6 µM (active)
OC(C#CCN1CCCC1)(c1ccccc1)c1ccccc1,Potency,[1],inactive
same,Potency,[2],23.7 µM (active)
same,Potency,[3],26.6 µM (active)
same,Potency,[4],inactive
same,Potency,[5],inactive
c1ccc(CNCCNCc2ccccc2)cc1,Potency,[1],inactive
same,Potency,[2],inactive
same,Potency,[8],inactive
same,Potency,[4],inactive
same,Potency,[5],inactive
same,Potency,[7],inactive
O=C(O)c1ccccc1Cl,Potency,[1],inactive
same,Potency,[2],inactive
same,Potency,[3],inactive
same,Potency,[4],inactive
same,Potency,[5],inactive
same,Potency,[7],inactive
CCCCC1=NC2(CCCC2)C(=O)N1Cc1ccc(-c2ccccc2-c2nn[nH]n2)cc1,Potency,[1],inactive
same,Potency,[2],inactive
same,Potency,[3],inactive
same,Potency,[4],inactive
same,Potency,[5],inactive
O=[N+]([O-])c1ccc(NCCO)c(OCCO)c1,Potency,[1],inactive
same,Potency,[2],inactive
same,Potency,[3],inactive
same,Potency,[4],inactive
same,Potency,[10],inactive
same,Potency,[9],inactive
same,Potency,[5],54.5 µM (active)
same,Potency,[6],inactive
CCCCOC(=O)CCCCCCCC(=O)OCCCC,Potency,[1],inactive
same,Potency,[2],inactive
same,Potency,[3],inactive
same,Potency,[4],inactive
same,Potency,[5],inactive
Cn1c(=O)cc(Oc2ccc(F)cc2F)c2cnc(NCC(C)(C)O)nc21,Potency,[1],inactive
same,Potency,[2],inactive
same,Potency,[3],27.3 µM (active)
same,Potency,[4],inactive
same,Potency,[5],inactive
O=S(=O)(Oc1ccc(Cl)cc1)c1ccccc1,Potency,[1],inactive
same,Potency,[2],inactive
same,Potency,[3],54.5 µM (active)
same,Potency,[4],inactive
same,Potency,[5],inactive
same,Potency,[7],inactive
O=[N+]([O-])c1cccc(S(=O)(=O)O)c1,Potency,[1],inactive
same,Potency,[2],inactive
same,Potency,[3],inactive
same,Potency,[4],inactive
same,Potency,[5],inactive
C=CC(=O)OCCOc1ccccc1,Potency,[1],inactive
same,Potency,[2],54.4 µM (active)
same,Potency,[8],61.1 µM (active)
same,Potency,[4],inactive
same,Potency,[5],inactive
same,Potency,[7],inactive
CC1=CCCC(C)(C)C12CCC(C)O2 (stereo not given),Potency,[1],inactive
same,Potency,[2],24.3 µM (active)
same,Potency,[3],13.7 µM (active)
same,Potency,[4],inactive
same,Potency,[5],inactive
same,Potency,[7],inactive
O=C1c2ccccc2S(=O)(=O)N1CCCCN1CCN(c2ncccn2)CC1,Potency,[1],inactive
same,Potency,[2],inactive
same,Potency,[3],inactive
same,Potency,[4],inactive
same,Potency,[5],inactive
same,Potency,[7],inactive
S=C([S-])NCCNC(=S)[S-].[Mn+2],Potency,[1],inactive
same,Potency,[2],61.1 µM (active)
same,Potency,[3],61.1 µM (active)
same,Potency,[4],inactive
same,Potency,[5],inactive
C1CCCNCCC1,Potency,[1],inactive
same,Potency,[8],inactive
same,Potency,[3],inactive
same,Potency,[4],inactive
same,Potency,[5],inactive
CCCCc1nc2cccnc2n1Cc1ccc(-c2ccccc2-c2nnn[nH]2)cc1,Potency,[1],inactive
same,Potency,[2],inactive
same,Potency,[3],inactive
same,Potency,[4],inactive
same,Potency,[5],inactive
same,Potency,[7],54.5 µM (active)
O=C(NCCO[N+](=O)[O-])c1cccnc1,Potency,[1],inactive
same,Potency,[2],inactive
same,Potency,[3],inactive
same,Potency,[4],inactive
same,Potency,[5],inactive
same,Potency,[7],inactive
Cc1cccc(C)c1OCC(=O)N[C@@H](Cc1ccccc1)[C@@H](O)C[C@H](Cc1ccccc1)NC(=O)[C@H](C(C)C)N1CCCNC1=O,Potency,[1],inactive
same,Potency,[2],16.8 µM (active)
same,Potency,[3],11.9 µM (active)
same,Potency,[9],inactive
OC(CN1CCC(Cc2ccc(F)cc2)CC1)c1ccc(Cl)cc1 (stereo not given),Potency,[1],inactive
same,Potency,[8],1.68 µM (active)
same,Potency,[3],2.11 µM (active)
same,Potency,[4],inactive
same,Potency,[10],inactive
same,Potency,[9],inactive
same,Potency,[5],inactive
same,Potency,[6],inactive
CN1C[C@H]2c3ccccc3Oc3ccc(Cl)cc3[C@@H]2C1,Potency,[1],inactive
same,Potency,[2],26.6 µM (active)
same,Potency,[3],29.8 µM (active)
same,Potency,[4],inactive
same,Potency,[5],inactive
same,Potency,[7],15 µM (active)
CC(=O)c1ccc2c(c1)N(CCCN(C)C)c1ccccc1S2,Potency,[1],inactive
same,Potency,[2],12.7 µM (active)
same,Potency,[4],inactive
same,Potency,[5],inactive
same,Potency,[7],10.1 µM (active)
C[Si](C)(CCCN)O[Si](C)(C)CCCN,Potency,[1],inactive
same,Potency,[2],inactive
same,Potency,[4],inactive
same,Potency,[5],inactive
same,Potency,[7],inactive
COc1ccc(-c2nc3ccc(C4=NNC(=O)CC4C)cc3[nH]2)cc1 (stereo not given),Potency,[1],inactive
same,Potency,[2],11.9 µM (active)
same,Potency,[3],18.8 µM (active)
same,Potency,[10],19 µM (active)
same,Potency,[9],inactive
same,Potency,[5],inactive
same,Potency,[6],inactive
CCCCCCc1ccc(-c2ccc(C#N)cc2)cc1,Potency,[1],inactive
same,Potency,[2],inactive
same,Potency,[3],inactive
same,Potency,[4],inactive
same,Potency,[5],inactive
same,Potency,[7],inactive
CCN(CC)CCOC(=O)C(Cc1cccc2ccccc12)CC1CCCO1 (stereo not given),Potency,[1],inactive
same,Potency,[8],inactive
same,Potency,[3],inactive
same,Potency,[4],inactive
same,Potency,[5],inactive
Cc1nn(C)c(Oc2ccccc2)c1/C=N/OCc1ccc(C(=O)OC(C)(C)C)cc1,Potency,[1],inactive
same,Potency,[2],0.0022 µM (active)
same,Potency,[10],0.123 µM (active)
same,Potency,[9],inactive
same,Potency,[5],0.0077 µM (active)
same,Potency,[6],0.0024 µM (active)
CN(C)c1ccc(/C=C/c2ccc([N+](=O)[O-])cc2)cc1,"viability change, negative = cytotoxic",[1],6.19% [at 7.04 µM]
same,"activity, negative = cytotoxicity",[8],-15.9% [at 8.53 µM]
same,"activity change, negative = cytotoxicity",[3],1.06% [at 8.55 µM]
same,"activity change, negative = cytotoxicity",[4],7.66% [at 7.04 µM]
same,"viability change, negative = cytotoxic",[5],-4.28% [at 8.47 µM]
same,"activity change, negative = cytotoxic",[7],14.3% [at 8.44 µM]
CCOc1ccc(N)c([N+](=O)[O-])c1,Potency,[1],inactive
same,Potency,[2],inactive
same,Potency,[3],inactive
same,Potency,[4],inactive
same,Potency,[7],inactive
O=C(O)c1nc(Cl)c(Cl)c(Cl)c1Cl,Potency,[1],inactive
same,Potency,[8],inactive
same,Potency,[3],61.1 µM (active)
same,Potency,[4],inactive
same,Potency,[5],inactive
c1ccc(-c2ccccn2)nc1,Potency,[1],inactive
same,Potency,[8],24.3 µM (active)
same,Potency,[3],24.3 µM (active)
same,Potency,[4],inactive
same,Potency,[9],inactive
same,Potency,[5],inactive
same,Potency,[6],inactive
COc1cc(C(=O)OCCCN2CCCN(CCCOC(=O)c3cc(OC)c(OC)c(OC)c3)CC2)cc(OC)c1OC,Potency,[1],inactive
same,Potency,[2],8.41 µM (active)
same,Potency,[3],8.41 µM (active)
same,Potency,[9],inactive
same,Potency,[5],inactive
same,Potency,[6],inactive
same,Potency,[7],8.41 µM (active)
Cc1oc(-c2ccccc2)nc1CCOc1cccc2c1ccn2CCC(=O)O,Potency,[1],inactive
same,Potency,[2],inactive
same,Potency,[4],inactive
same,Potency,[5],inactive
Cc1cc(N)c2cc(NC(=O)Nc3ccc4nc(C)cc(N)c4c3)ccc2n1,Potency,[1],inactive
same,Potency,[8],21.1 µM (active)
same,Potency,[3],16.8 µM (active)
same,Potency,[4],inactive
same,Potency,[9],inactive
same,Potency,[7],29.8 µM (active)
